# CRE Fsk mod: Cell signaling CRE-BLA (Fsk stim); CHO CRE-bla reporter (cAMP response element driving beta-lactamase), forskolin EC10, beta-lactamase ratio; Potency, µM (series often up to 38.2 µM), for inactives: top-dose activity change, negative = inhibition, usual class: activators; 71,000 compounds, 2.5% hits; AID 662, 2007; active means well fitted activation curve with a large enough effect in the signal ratio, with a control signal flat, not every such curve was filed as active; inconclusive means small, poorly fitted or top-dose-only effect, or effect the other way, or a change in a side signal; the % refers to the signal ratio; further: potency means the concentration at half of the fitted maximal effect; % of control where 0% means no effect
#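 Forskolin analogue NKH 477 at EC10 stimulated CRE-driven beta-lactamase in CHO cells alongside compound dilution series. Beta-lactamase was measured with CCF4, excitation 405 nm, emission ratio 460/530 nm.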
# HADH2 inh: qHTS Assay for Inhibitors of HADH2 (Hydroxyacyl-Coenzyme A Dehydrogenase, Type II); recombinant HADH2, NADH fluorescence, beta-hydroxybutyryl-CoA; 3-hydroxyacyl-CoA dehydrogenase type-2 (Homo sapiens), Q99714; Potency, µM (doses to about 57.1 µM), for the others: top-dose activity change, negative = inhibition, most hits filed as inhibitors; 73,000 compounds, 3.4% hits; further: potency means the concentration at half of the fitted maximal effect; on the % scale 0 is the no-effect control and ±100 the full control effect; nearly all actives have a fitted effect of over 60% in size
# Target sequence (Q99714 whole entry, looked up, one chain of several): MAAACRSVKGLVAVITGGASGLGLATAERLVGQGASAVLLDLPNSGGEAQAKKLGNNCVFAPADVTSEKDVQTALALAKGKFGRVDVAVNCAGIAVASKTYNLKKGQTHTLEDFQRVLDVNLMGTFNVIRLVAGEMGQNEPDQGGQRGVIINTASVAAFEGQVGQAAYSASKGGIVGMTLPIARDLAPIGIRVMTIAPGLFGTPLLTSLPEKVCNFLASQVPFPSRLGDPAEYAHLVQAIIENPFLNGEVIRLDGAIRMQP
#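 Activity measured as NADH fluorescence gain (360/450 nm), taken as the change between first and last reads of a 4-min kinetic run. Conditions: pH 9.0 Tris buffer, 20 nM E. coli-expressed His-tagged enzyme, 1 mM NAD+, 90 uM beta-hydroxybutyryl-CoA; 15-min compound preincubation.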
# 4MU fluor: qHTS Assay for Spectroscopic Profiling in 4-MU Spectral Region; compound autofluorescence, 340/450 nm, 4-MU equivalents; active compounds read high; max dye-equivalent concentration, M; 59,000 compounds, 11% hits; in the data active means max dye-equivalent concentration above about 10 nM; inconclusive means mostly about 1.1 nM to 9.6 nM
#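 Compounds in 100 mM Tris, pH 8.0, sat 15 min at room temperature before fluorescence was read at 340 nm excitation/450 nm emission; a per-plate six-point 4-MU standard curve converted signals to dye-equivalent concentration at each compound concentration.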
# HSD17B inh: qHTS Assay for Inhibitors of HSD17B4, hydroxysteroid (17-beta) dehydrogenase 4; 3-hydroxyacyl-CoA dehydrogenase type-2 (Homo sapiens), Q99714; recombinant HSD17B10, NADH fluorescence kinetic; Potency, µM (titrated, usually from 57.1 µM), for the others: at the top dose activity change, negative = inhibition, hits mostly inhibitors; 75,000 compounds, 7.6% hits;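 further: the protocol describes HADH2 (HSD17B10) and not the HSD17B4 of the title; potency means the concentration at half of the fitted maximal effect; on the % scale 0 is the no-effect control and ±100 the full control effect; nearly all actives have a fitted effect of over 70% in size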
#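 Activity followed as NADH fluorescence increase (ex 360, em 450 nm) every 30 seconds for 4 min, using final 90 uM beta-hydroxybutyryl CoA and 1 mM NAD+. Recombinant His-tagged enzyme, 20 nM, pH 9.0 Tris buffer, 15 min compound preincubation.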
# AID923: qHTS Assay for Allosteric/Competitive Inhibitors of Caspase-1: Spectroscopic Profiling in AFC Spectral Region; compound fluorescence, AFC spectral region (405/520 nm); Potency, µM (doses to about 57.5 µM), without a hit: at the top dose fluorescence increase, usual class: activators; 75,000 compounds, 1.1% hits; further: potency means the concentration at half of the fitted maximal effect; 0% is about no effect
#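 Baseline compound fluorescence (AFC region, 405 nm ex/520 nm em) taken from the intercept of kinetic reads with 50 nM caspase-1 and 5 uM Ac-WEHD-AFC; normalized to an on-plate AFC standard curve; compounds titrated up to 57 uM.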
# A350 fluor: qHTS Assay for Spectroscopic Profiling in A350 Spectral Region; Compound autofluorescence, 340/450 nm, Alexa 350 dye-equivalents; active compounds read high; max dye-equivalent concentration, M; 59,000 compounds, 11% hits; in the data active means max dye-equivalent concentration above about 10 nM; inconclusive means mostly about 1.1 nM to 9.6 nM
# * marks the source's active call; other numbers are inactive results; i = inactive; ? = inconclusive; nt = not tested or not shown; [ ] = dose if it differs, or a comment. The list is not random: actives were taken first. Their share in the collection is about 14%. Unless noted, the call rests on the fitted dose curve; in most records, active means well fitted curve in the direction sought with a large enough effect; inconclusive means small, poorly fitted or top-dose-only effect, or another doubt; inactive means no such curve, though single readings can be large; an effect the other way counts as inactive or inconclusive.
SMILES,CRE Fsk mod,HADH2 inh,4MU fluor,HSD17B inh,AID923,A350 fluor
O=C1CC(c2ccc(F)cc2)Cc2nc(NCc3ccco3)ncc21 (centres undefined),4%,-5%,i,1%,-2%,i
O=c1[nH]c2cc(Cl)ccc2c(O)c1-c1ccc(Oc2ccccc2)cc1,-16%,-27%,i,-9%,-1%,i
COC(=O)c1[nH]c2cccc(OC)c2c1NC(=O)CCN1CCC(C)CC1,?,-23%,1.5e-08M*,32µM*,3%,?
CCOC(=O)NC(Nc1sc2c(c1C(=O)OC)CCN(C)C2)(C(F)(F)F)C(F)(F)F,nt,nt,3.1e-08M*,nt,nt,3.6e-08M*
Cc1ccc2cc(C#N)c(SCC(=O)NCC3CCCO3)nc2c1 (centres undefined),-10%,12%,2e-08M*,-9%,-1%,2.9e-08M*
CCn1c(SCC(=O)Nc2oc(-c3ccccc3)c(-c3ccccc3)c2C#N)nnc1-c1ccco1,?,?,i,?,3%,i
Cc1nc2c(c(=O)n1CC1CCCO1)c1nc3ccccc3nc1n2CC(C)C (centres undefined),nt,nt,3.5e-08M*,nt,nt,3.1e-08M*
O=C1NC(c2ccccc2)(C(F)(F)F)C(=O)N1Cc1cccnc1 (centres undefined),3%,12%,?,-1%,-1%,?
Cc1nn(-c2ccccc2)c2sc(C(=O)N(CC(=O)NC3CCCC3)Cc3ccco3)cc12,?,18%,i,?,0%,i
COc1cccc2c1nc(C)c1cc(C)oc12,?,?,nt,32µM*,1%,nt
COCCN(CC(=O)NCc1ccc(F)cc1)C(=O)CCC(=O)Nc1nccs1,4%,-3%,i,16%,1%,i
CCc1nn2c(N3CCOCC3)cc(C)nc2c1-c1ccc(F)cc1,?,i,2e-07M*,?,0%,2.9e-07M*
COc1ccc(C2C(C(=O)Nc3cc(C)on3)c3ccccc3C(=O)N2C)cc1OC (centres undefined),-13%,26%,1e-07M*,25µM*,1%,1.3e-07M*
CSCCC=O,-9%,0%,nt,-2%,-2%,nt
Cc1ccccc1-n1nc(C(=O)O)c(C)c(C#N)c1=O,-4%,4%,?,?,-1%,1.1e-08M*
CCCCN(C)Cc1c(C)[nH]c2ccc(OCC)cc2c1=O,2%,36%,nt,25µM*,-4%,nt
CNc1ccccc1,-5%,-5%,nt,6%,-3%,nt
CN(Cc1ccco1)c1ccnc(-c2cccc(NS(C)(=O)=O)c2)n1,?,10%,i,3%,3%,i
CC(=O)OCC(=O)[C@@]12OC(C)(C)O[C@@H]1C[C@H]1[C@H]3C[C@H](F)C4=CC(=O)C=C[C@@]4(C)[C@]3(F)[C@H](O)C[C@@]12C,-9%[17.1 µM],6%[25.6 µM],i,1%[25.6 µM],-3%[25.7 µM],i
CCCn1c(C)nc2c(NCCCN(CC)CC)nc(C)nc21,9%,-6%,nt,6%,-1%,nt
COCCn1c(=O)c2c(nc3n2CCN3c2ccc(C)cc2)n(C)c1=O,-1%,7%,i,10%,0%,?
CCN(CC)C(NC(=O)c1ccccc1)C(=O)c1ccccc1 (centres undefined),-9%,5%,i,-1%,0%,i
Cc1cccn2cc(-c3ccccc3)nc12,6%,?,i,25µM*,-1%,?
O=C1c2ccccc2C(=O)N1CCCSc1nc2ccccc2o1,?,-8%[11.4 µM],nt,25µM*,1%,nt
CC(=O)Nc1cccc(Oc2cc(C#N)c(C#N)cc2N2CCCCCC2)c1,16%,?,2.1e-08M*,?,6%,1.6e-08M*
SMILES,CRE Fsk mod,HADH2 inh,4MU fluor,HSD17B inh,AID923,A350 fluor
CCCOC(=O)c1[nH]c2c(c1C)C(=O)CC(c1ccc(OC)c(OC)c1)C2 (centres undefined),7%,11%,i,-9%,-2%,i
CC(C)(CO)N1CCN(C(=S)Nc2ccccc2)CC1,2%[7.6 µM],-7%[11.4 µM],?,5%[11.4 µM],0%[11.5 µM],?
Cc1nn(Cc2ccccc2Cl)c2sc(C(=O)OC3CCCC3=O)cc12 (centres undefined),?,1%,i,-12%,-1%,i
CCOC(=O)c1c(CN(CC)CC)oc2cc(Br)c(O)cc12,3.2µM*,4µM*,nt,-7%,-1%,nt
CCc1nnc(NC(=O)c2ccncc2)s1,1%,-18%,i,2%,2%,i
O=C1c2ccccc2C(=O)N1Cc1nc2ccccc2o1,3%,4%,i,2%,-1%,i
COc1ccc(CC(=O)Nc2ccc(N3CCN(c4ccc(OC)cc4)CC3)c(C#N)c2)cc1,2%,-7%,1.7e-08M*,?,1%,2e-08M*
COc1c2c(nc3ccccc13)O[C@H]([C@@](C)(O)CO)C2,9%[17.1 µM],-3%[25.6 µM],2.2e-08M*,-3%[25.6 µM],-1%[25.7 µM],2.9e-08M*
Cc1ccc(C(CC(=O)N2CCOCC2)c2ccco2)cc1 (centres undefined),-2%,-9%,i,-19%,3%,i
O=c1cnc2cnc(N3CCOCC3)nc2n1C[C@H]1CCCO1,11%,0%,?,?,11%,?
CCCn1cnc2c(c1=O)c1nc3ccccc3nc1n2CCc1ccccc1,13%,-16%,4.9e-07M*,3.2µM*,2%,6.3e-07M*
COc1ccc(-c2nc(-c3ccncc3)no2)cc1OC,16%,2%,1.9e-08M*,-10%,0%,1.8e-08M*
COC(=O)c1sc(S(=O)(=O)N2CCN(c3ccccc3)CC2)c(C(=O)OC)c1C,7%,12%,i,-5%,1%,i
O=S(=O)(/N=C(/Nc1cc(N2CCOCC2)ncn1)c1ccccc1)c1ccccc1,8%,1%,i,25µM*,-1%,?
Cc1cnc(CNc2ncnc3ccc(-c4ccoc4)cc23)cn1,?,?,5.1e-08M*,?,10%,5.3e-08M*
CC(=O)N1CC=CC1(CC(C)C)C(=O)NCc1ccc(C)o1 (centres undefined),-5%,-5%,nt,-7%,0%,nt
CCCn1c(-c2ccc(F)cc2)nc2c(NC(C)CCCN(CC)CC)nc(C)nc21 (centres undefined),-1%,3%,nt,25µM*,9%,nt
Cc1cc(N2CCCC2)nc(-c2ccccc2O)n1,13%,32µM*,6.7e-08M*,32µM*,0%,7.6e-08M*
COc1ccc(C2C3=C(Nc4ncnn42)c2ccccc2CC3)cc1OC (centres undefined),8%,?,?,-1%,3%,?

# Bioassay records: PubChem BioAssay, National Center for Advancing Translational Sciences (NCATS)
